The source made the active and inactive calls. The calls were made as follows: active = hit-call score of the fitted dose curve at least 0.9, where 1 is the maximum; inactive = score below 0.9.

Outcome and AC50 data for 40 molecules are collected here from PubChem BioAssay (EPA / NIEHS).

A short description of the test: ATG_VDRE_CIS: Attagene CIS-FACTORIAL HepG2 Assay for human Vitamin D Receptor Element (VDRE) (AID 2282968). Conditions: HepG2 VDRE cis-reporter transcription, actives raise or lower the signal. As for the experimental part:
ATG_CIS is a cell-based, multiplexed-readout assay that uses HepG2, a human liver cell line, with measurements taken at 24 hours after chemical dosing in a 24-well plate.ATG_VDRE_CIS is one of 52 assay component(s) measured or calculated from the ATG_CIS assay. It is designed to make measurements of mRNA induction, a form of inducible reporter, as detected with fluorescence intensity signals by Reverse transcription polymerase chain reaction (RT-PCR) and Capillary electrophoresis technology.Data from the assay component ATG_VDRE_CIS was analyzed into 1 assay endpoint. This assay endpoint, ATG_VDRE_CIS, was analyzed with bidirectional fitting relative to DMSO as the negative control and baseline of activity. Using a type of inducible reporter, measures of mRNA for gain or loss-of-signal activity can be used to understand the reporter gene at the transcription factor-level as they relate to the gene VDR. Furthermore, this assay endpoint can be referred to as a primary readout, because this assay has produced multiple assay endpoints where this one serves a reporter gene function. To generalize the intended target to other relatable targets, this assay endpoint is annotated to the nuclear receptor intended target family, where the subfamily is non-steroidal.
Human liver HepG2 cells are transiently transfected with multiple reporter transcription units (MRTUs) in 6-well plates using FuGene 6 reagent (Roche; 3 ml FuGene/1 mg DNA). The MRTU constructs are regulated by a cis-regulating element (promoter). […] A major difference between the CIS and TRANS system is that in CIS activities of endogenous TFs are measured, whereas the TRANS assay evaluates changes in activities of exogenous, chimeric NR-Gal4 proteins. […] At the end of 24 hour incubation, total RNA was isolated using TriZol reagent (Invitrogen). The isolated RNA is then reverse-transcribed using oligo(dT) primer and Mo-MLV reverse transcriptase (Invitrogen) with DNAse I (Ambion) treatment for 30 min. The one-tenth of the produced cDNA was amplified by PCR using Taq DNA polymerase (Invitrogen) and two reporter sequence-specific primers. The PCR products were fluorescently labeled by primer extension with 6-arboxyfluorescein (6-FAM) 5'-labeled reporter sequence-specific primer (2 min at 95 C, 20 s at 68 C and 10 min at 72 C) and these products were digested with 5U of HpaI (New England Biolabs) for 2h at 37 C. The fragments were purified using Qiaquick PCR columns (Qiagen), analyzed on an ABI 3130xL genetic analyzer (Applied Biosystems) with peak positions identified by using a set of X-rhodamine (ROX)-labeled MapMarker1000 molecular weight standards (BioVentures). The raw capillary electrophoresis data was processed using Attagraph software (Attagene).
On to `Oc1ccc2c(c1)CCC2`, for which the outcome was inactive.

For `O=S(=O)(OCC(F)(F)F)C(F)(F)C(F)(F)C(F)(F)C(F)(F)F`, the molecule was classed as inactive.

On to `OCCCC(F)(F)C(F)(F)C(F)(F)C(F)(F)C(F)(F)C(F)(F)C(F)(F)C(F)(F)F`, for which the result was inactive.

In general, AC50 refers to the concentration at which the activity in the assay is half-maximal. Take `CC(C)(C)C(=O)C1C(=O)c2ccccc2C1=O`: the half-maximal activity concentration (AC50) was 42.2 µM (active).

`CNS(=O)(=O)C(F)(F)C(F)(F)C(F)(F)C(F)(F)C(F)(F)C(F)(F)C(F)(F)C(F)(F)F`: the call was inactive.

With `CCN(CC)c1ccc(C=O)cc1`, the AC50 was 163 µM (active).

Regarding `CC1=CCC(=O)O1`, the molecule was classed as inactive.

For `CCc1cc(Cc2cc(CC)c(N)c(CC)c2)cc(CC)c1N`, the AC50 is 11.6 µM (active).

`CCC(Cc1c(I)cc(I)c(N)c1I)C(=O)O` (stereo not given): the molecule was called inactive.

Turning to `Cc1ccc(O)cn1`, the call was inactive.

As to `OC(O)C(F)(F)C(F)(F)F`, the molecule was called inactive.

On to `O=C(O)C(F)(F)OC(F)(F)C(F)(F)OC(F)(F)C(F)(F)OC(F)(F)F`, for which the molecule was called inactive.

As to `OCC(F)(F)C(F)(F)C(F)(F)C(F)(F)C(F)(F)C(F)(F)CO`, the result was inactive.

With `F[Si-2](F)(F)(F)(F)F`, the molecule was classed as inactive.

Regarding `CCCCCCCCn1sc(Cl)c(Cl)c1=O`, the molecule was called inactive.

For `O=C=NCc1cccc(CN=C=O)c1`, the result was inactive.

Consider `O=S(=O)(O)c1ccc(Cl)cc1`, for which the outcome was inactive.

Regarding `CC(C)(C)c1cc(CCC(=O)OCC(COC(=O)CCc2cc(C(C)(C)C)c(O)c(C(C)(C)C)c2)(COC(=O)CCc2cc(C(C)(C)C)c(O)c(C(C)(C)C)c2)COC(=O)CCc2cc(C(C)(C)C)c(O)c(C(C)(C)C)c2)cc(C(C)(C)C)c1O`, the call was inactive.

`CCOC(=O)CC(=O)C(F)(F)C(F)(F)F`: the result was inactive.

Take `CCCCCCCCCCCCCCCCC`: the outcome was inactive.

Take `CCCCOC(=O)[C@H](C)O`: the call was inactive.

`C=C(C)C(=O)OCC(F)(F)C(F)(F)C(F)(F)C(F)F`: the molecule was called inactive.

As for `Brc1nc2ccccc2s1`, the molecule was classed as inactive.

Take `CCN(CC)c1ccc(N=Nc2ccccc2)cc1`: the concentration at half-maximal activity (AC50) was 7.19 µM (active).

`O=S(=O)(O)CCC(F)(F)C(F)(F)C(F)(F)C(F)(F)C(F)(F)C(F)(F)C(F)(F)C(F)(F)F`: the molecule was classed as inactive.

`CCCCC(CC)COC(=O)c1ccc(N(C)C)cc1` (stereo not given): the molecule was classed as inactive.

In the case of `CCOCOCC`, the outcome was inactive.

With `Nc1c(Br)cc([N+](=O)[O-])cc1Br`, the molecule was called inactive.

With `CC(C)=CCCC(C)O` (stereo not given), the result was inactive.

Consider `Cc1ccc([N+](=O)[O-])c(C)c1`, for which the molecule was called inactive.

As for `NCC(F)(F)C(F)(F)C(F)(F)C(F)(F)C(F)(F)C(F)(F)C(F)(F)C(F)(F)F`, the molecule was called inactive.

As for `Nc1cccnc1N`, the result was inactive.

In the case of `O=C(Cl)C(F)(F)C(F)(F)C(F)(F)C(F)(F)C(F)(F)C(F)(F)C(F)(F)F`, the outcome was inactive.

Take `O=C1OC(=O)c2ccc3c4c(ccc1c24)C(=O)OC3=O`: the call was inactive.

For the molecule `CC(C)C(=O)OCc1ccccc1`, the result was inactive.

Regarding `CC(=O)c1ccccc1N`, the outcome was inactive.

`C[C@]12CC[C@H]3C(=CCc4cc(O)ccc43)[C@@H]1CCC2=O`: the outcome was inactive.

In the case of `CCCCCCCC/C=C\CCCCCCCC(=O)N(C)CC(=O)O`, the call was inactive.

For `CCN(CC)c1ccc(C=O)c(O)c1`, the concentration at half-maximal activity (AC50) was 32.5 µM (active).

On to `OCC(F)(F)C(F)(F)C(F)(F)C(F)(F)C(F)(F)C(F)(F)C(F)(F)C(F)(F)CO`, for which the call was inactive.
